Data reported in PubChem BioAssay (EPA / NIEHS).
Values joined by “and” are separate entries in the source; they are usually repeats but may differ in a detail not shown here. Equal values may be shown once. Inconclusive results are not listed. Some structures have more than one record in an assay (separate samples or runs), and their calls can disagree. Active and inactive are the calls of the source. How the source made its calls: active means hit-call score of the fitted dose curve at least 0.9, where 1 is the maximum; inconclusive means response in the unintended direction; inactive means score below 0.9.

Experiments:
AR (gene 367) = AR (gene 367) (UniProt P10275); test: ACEA_AR_antagonist_80hr: ACEA Biosciences xCELLigence Real-Time Cell Analysis on Androgen Receptor Antagonism for Proliferation (AID 2283787);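 further: 22Rv1 human prostate cancer cells with growth followed by electrical impedance; hits lower the impedance growth signal relative to DMSO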
AR (gene 367), sequence (P10275 whole entry, looked up): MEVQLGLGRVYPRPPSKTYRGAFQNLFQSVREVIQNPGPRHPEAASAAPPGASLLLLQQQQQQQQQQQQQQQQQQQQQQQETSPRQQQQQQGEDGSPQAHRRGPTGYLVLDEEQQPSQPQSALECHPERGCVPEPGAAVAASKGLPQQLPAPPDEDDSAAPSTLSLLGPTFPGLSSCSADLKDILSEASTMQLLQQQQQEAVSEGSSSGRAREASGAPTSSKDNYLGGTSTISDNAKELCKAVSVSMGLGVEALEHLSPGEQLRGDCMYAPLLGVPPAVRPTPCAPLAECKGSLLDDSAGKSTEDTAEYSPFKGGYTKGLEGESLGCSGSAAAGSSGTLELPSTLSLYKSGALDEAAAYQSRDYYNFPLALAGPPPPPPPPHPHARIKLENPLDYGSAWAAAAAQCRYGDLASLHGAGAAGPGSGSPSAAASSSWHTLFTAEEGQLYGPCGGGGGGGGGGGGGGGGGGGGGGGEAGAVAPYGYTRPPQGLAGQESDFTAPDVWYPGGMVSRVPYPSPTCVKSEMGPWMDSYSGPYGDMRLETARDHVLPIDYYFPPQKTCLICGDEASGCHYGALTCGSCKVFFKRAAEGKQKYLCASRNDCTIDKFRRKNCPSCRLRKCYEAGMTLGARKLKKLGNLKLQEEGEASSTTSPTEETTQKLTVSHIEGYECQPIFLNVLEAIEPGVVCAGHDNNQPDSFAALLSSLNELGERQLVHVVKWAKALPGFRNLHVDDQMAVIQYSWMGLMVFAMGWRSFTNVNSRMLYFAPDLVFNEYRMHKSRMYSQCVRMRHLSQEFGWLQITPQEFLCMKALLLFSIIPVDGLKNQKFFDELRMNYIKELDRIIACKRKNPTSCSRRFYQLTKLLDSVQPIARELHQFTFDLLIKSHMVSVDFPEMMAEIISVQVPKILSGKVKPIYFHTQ
In short: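 Using 22Rv1 cells held in assay medium, we dosed compounds (100 uM maximum final, 1:4 serial, eight points, 0.5% DMSO at top) and recorded cell-electrode impedance; the 80 hr timepoint was analyzed against DMSO.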

[1] = ATG_M_06_XSP1: Attagene TRANS-FACTORIAL Multi-Species (XSP1) HepG2 Assay for M06 Transcription Factor (Internal Marker) (AID 2283790)
In short: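 This background-control readout tracks M06 reporter mRNA, measured by RT-PCR and capillary electrophoresis. HepG2 cells transiently carrying the GAL4-UAS reporter panel were dosed for 24 h with 3 nM 6-alpha-fluorotestosterone added for partial AR stimulation; increases were scored relative to DMSO.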

[2] = ATG_M_61_XSP1: Attagene TRANS-FACTORIAL Multi-Species (XSP1) HepG2 Assay for M61 Transcription Factor (Internal Marker) (AID 2283797)
In short: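 Background-control readout: reporter transcripts measured by RT-PCR and capillary electrophoresis 24 h after dosing transiently transfected HepG2 multi-reporter cells, with 3 nM 6-alpha-fluorotestosterone present. Fitted in the positive direction relative to DMSO.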

[3] = target: mouse Peroxisome Proliferator-activated Receptor gamma (PPARg), Pparg (gene 19016) (UniProt P37238); test: ATG_mPPARg_XSP1: Attagene TRANS-FACTORIAL Multi-Species (XSP1) HepG2 Assay for mouse Peroxisome Proliferator-activated Receptor gamma (PPARg) (AID 2283802)
mouse Peroxisome Proliferator-activated Receptor gamma (PPARg), Pparg (gene 19016), sequence (P37238 whole entry, looked up, the tested form may be a part): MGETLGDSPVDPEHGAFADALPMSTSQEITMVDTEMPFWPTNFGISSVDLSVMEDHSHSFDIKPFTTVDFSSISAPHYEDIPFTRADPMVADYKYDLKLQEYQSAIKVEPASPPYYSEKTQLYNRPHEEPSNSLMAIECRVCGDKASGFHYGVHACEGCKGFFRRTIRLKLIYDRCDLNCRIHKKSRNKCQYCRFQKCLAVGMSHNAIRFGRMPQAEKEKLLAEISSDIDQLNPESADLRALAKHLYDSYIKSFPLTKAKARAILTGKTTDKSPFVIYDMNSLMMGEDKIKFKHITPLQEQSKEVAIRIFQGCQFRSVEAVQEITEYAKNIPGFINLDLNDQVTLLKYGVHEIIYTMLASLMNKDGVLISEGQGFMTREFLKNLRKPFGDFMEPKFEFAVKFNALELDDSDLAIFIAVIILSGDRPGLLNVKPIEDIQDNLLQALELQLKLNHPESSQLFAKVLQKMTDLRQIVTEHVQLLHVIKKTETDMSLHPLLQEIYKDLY
In short: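 Readout is reporter mRNA induction, measured by RT-PCR with 6-FAM labelling, HpaI digestion and capillary electrophoresis, 24 h post-dose relative to DMSO. Transient multi-reporter transfection of human HepG2 with mouse PPARg–GAL4 fusion; 3 nM 6-alpha-fluorotestosterone included.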

[4] = target: Nuclear receptor subfamily 1 group I member 2 (Mus musculus) (UniProt O54915); test: ATG_mPXR_XSP1: Attagene TRANS-FACTORIAL Multi-Species (XSP1) HepG2 Assay for mouse Pregnane X Receptor (PXR) (AID 2283803)
Nuclear receptor subfamily 1 group I member 2 (Mus musculus), sequence (O54915 whole entry, looked up, the tested form may be a part): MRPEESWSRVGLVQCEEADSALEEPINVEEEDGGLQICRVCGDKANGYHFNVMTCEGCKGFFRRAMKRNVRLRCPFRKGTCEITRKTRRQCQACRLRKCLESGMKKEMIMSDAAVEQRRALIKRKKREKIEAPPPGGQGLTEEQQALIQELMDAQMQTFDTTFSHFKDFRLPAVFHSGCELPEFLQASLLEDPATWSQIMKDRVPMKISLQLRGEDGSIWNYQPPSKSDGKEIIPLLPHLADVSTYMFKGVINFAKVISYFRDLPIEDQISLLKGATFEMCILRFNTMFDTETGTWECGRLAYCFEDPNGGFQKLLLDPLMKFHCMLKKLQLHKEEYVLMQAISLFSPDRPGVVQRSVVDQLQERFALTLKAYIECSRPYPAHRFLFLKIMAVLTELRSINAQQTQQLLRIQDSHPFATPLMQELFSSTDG
In short: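 Transiently transfected HepG2 cells expressing a receptor-Gal4 chimera drive a GAL4-UAS reporter; 3 nM 6-alpha-fluorotestosterone included. Reporter mRNA read 24 h post-dose by RT-PCR and capillary electrophoresis; gain of signal relative to DMSO.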

[5] = target: frog Thyroid hormone Receptor alpha (TRa), thra-a (gene 397942) (UniProt P15204); test: ATG_frTRa_XSP1: Attagene TRANS-FACTORIAL Multi-Species (XSP1) HepG2 Assay for frog Thyroid hormone Receptor alpha (TRa) (AID 2283804)
frog Thyroid hormone Receptor alpha (TRa), thra-a (gene 397942), sequence (P15204 whole entry, looked up, the tested form may be a part): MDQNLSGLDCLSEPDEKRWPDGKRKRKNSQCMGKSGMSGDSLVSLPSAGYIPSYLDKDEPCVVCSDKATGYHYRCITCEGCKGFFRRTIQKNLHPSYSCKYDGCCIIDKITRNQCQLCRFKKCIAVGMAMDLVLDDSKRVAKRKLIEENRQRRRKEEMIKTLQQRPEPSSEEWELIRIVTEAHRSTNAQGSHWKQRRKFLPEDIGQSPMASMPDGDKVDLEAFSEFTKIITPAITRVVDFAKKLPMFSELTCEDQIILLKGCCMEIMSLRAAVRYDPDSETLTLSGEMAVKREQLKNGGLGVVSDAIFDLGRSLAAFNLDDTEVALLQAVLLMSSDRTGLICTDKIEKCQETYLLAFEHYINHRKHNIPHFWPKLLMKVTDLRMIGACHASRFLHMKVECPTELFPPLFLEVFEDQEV
In short: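 Reporter transcript induction, measured by RT-PCR with 6-FAM labelling and capillary electrophoresis, 24 hr after dosing transiently transfected HepG2 cells expressing a frog TRa-GAL4 fusion; medium contained 3 nM 6-alpha-fluorotestosterone; increase over DMSO scored.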

[6] = target: human Thyroid hormone Receptor alpha (TRa), THRA (gene 7067) (UniProt P10827); test: ATG_hTRa_XSP1: Attagene TRANS-FACTORIAL Multi-Species (XSP1) HepG2 Assay for human Thyroid hormone Receptor alpha (TRa) (AID 2283805)
human Thyroid hormone Receptor alpha (TRa), THRA (gene 7067), sequence (P10827 whole entry, looked up, the tested form may be a part): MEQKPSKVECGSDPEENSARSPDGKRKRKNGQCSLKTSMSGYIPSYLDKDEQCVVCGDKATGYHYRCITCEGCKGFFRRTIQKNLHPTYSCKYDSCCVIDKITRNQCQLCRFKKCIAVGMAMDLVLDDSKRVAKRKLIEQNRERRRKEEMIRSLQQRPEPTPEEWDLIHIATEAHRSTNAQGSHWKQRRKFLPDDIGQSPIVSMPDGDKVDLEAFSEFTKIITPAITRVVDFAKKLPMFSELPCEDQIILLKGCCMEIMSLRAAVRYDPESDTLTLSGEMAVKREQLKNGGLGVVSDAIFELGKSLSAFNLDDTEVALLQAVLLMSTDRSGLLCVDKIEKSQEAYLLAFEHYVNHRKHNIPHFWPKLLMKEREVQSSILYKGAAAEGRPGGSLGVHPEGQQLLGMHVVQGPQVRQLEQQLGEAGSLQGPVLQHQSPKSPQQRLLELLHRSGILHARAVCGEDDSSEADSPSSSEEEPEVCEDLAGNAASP
In short: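 Reporter transcripts from the human TRa-Gal4 TRANS unit quantified by RT-PCR, fluorescent labeling and capillary electrophoresis after 24 hours of chemical exposure in transfected HepG2 cells; medium contains 3 nM 6-alpha-fluorotestosterone. Positive direction fit against DMSO.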

[7] = system: turtle Thyroid Hormone Receptor, alpha (TRa), gene 101949057; test: ATG_trTRa_XSP1: Attagene TRANS-FACTORIAL Multi-Species (XSP1) HepG2 Assay for turtle Thyroid Hormone Receptor, alpha (TRa) (AID 2283806)
In short: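 After 24 h chemical exposure, reporter transcripts were measured by RT-PCR with fluorescent primer extension, HpaI digestion and capillary electrophoresis. Cells were transiently transfected HepG2 expressing exogenous NR-Gal4 chimeras; medium contained 3 nM 6-alpha-fluorotestosterone; fitted upward relative to DMSO.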

[8] = target: zebrafish Thyroid Hormone Receptor alpha (TRa), thraa (gene 30670) (UniProt Q98867); test: ATG_zfTRa_XSP1: Attagene TRANS-FACTORIAL Multi-Species (XSP1) HepG2 Assay for zebrafish Thyroid Hormone Receptor alpha (TRa) (AID 2283807)
zebrafish Thyroid Hormone Receptor alpha (TRa), thraa (gene 30670), sequence (Q98867 whole entry, looked up, the tested form may be a part): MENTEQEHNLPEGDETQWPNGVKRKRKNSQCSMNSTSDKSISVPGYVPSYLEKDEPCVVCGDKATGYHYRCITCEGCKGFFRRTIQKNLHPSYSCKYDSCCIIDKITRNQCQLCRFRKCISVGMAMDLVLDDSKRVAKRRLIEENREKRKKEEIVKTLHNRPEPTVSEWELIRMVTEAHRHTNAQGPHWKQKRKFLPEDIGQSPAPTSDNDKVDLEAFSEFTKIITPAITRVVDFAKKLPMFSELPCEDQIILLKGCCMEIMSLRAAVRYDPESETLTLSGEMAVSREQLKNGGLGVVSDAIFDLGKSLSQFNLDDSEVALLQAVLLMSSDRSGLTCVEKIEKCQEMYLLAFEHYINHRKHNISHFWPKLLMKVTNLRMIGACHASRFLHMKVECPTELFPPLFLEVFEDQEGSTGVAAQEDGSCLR
In short: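 Reporter transcripts driven by a chimeric zebrafish TRa–Gal4 protein were measured by RT-PCR with fluorescent labelling and capillary electrophoresis. These came from transiently transfected HepG2 cells after 24 h chemical exposure, with 3 nM 6-alpha-fluorotestosterone added; baseline was DMSO.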

[9] = target: zebrafish Thyroid Hormone Receptor beta (TRb), thrb (gene 30607) (UniProt Q9PVE4); test: ATG_zfTRb_XSP1: Attagene TRANS-FACTORIAL Multi-Species (XSP1) HepG2 Assay for zebrafish Thyroid Hormone Receptor beta (TRb) (AID 2283809)
zebrafish Thyroid Hormone Receptor beta (TRb), thrb (gene 30607), sequence (Q9PVE4 whole entry, looked up, the tested form may be a part): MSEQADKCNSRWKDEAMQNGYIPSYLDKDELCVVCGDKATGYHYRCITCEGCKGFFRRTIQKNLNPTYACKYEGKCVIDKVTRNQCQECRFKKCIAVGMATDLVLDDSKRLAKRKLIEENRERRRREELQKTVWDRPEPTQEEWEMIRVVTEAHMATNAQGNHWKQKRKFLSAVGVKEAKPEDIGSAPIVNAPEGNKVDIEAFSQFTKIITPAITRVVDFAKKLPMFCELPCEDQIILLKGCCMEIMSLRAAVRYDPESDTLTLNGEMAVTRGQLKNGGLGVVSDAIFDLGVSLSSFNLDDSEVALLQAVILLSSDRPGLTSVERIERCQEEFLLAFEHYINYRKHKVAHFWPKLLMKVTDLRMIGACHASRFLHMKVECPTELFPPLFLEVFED
In short: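 HepG2 cells transiently transfected with multiplexed GAL4-UAS reporter units expressing chimeric zebrafish TRb–Gal4. Dosed 24 h with 3 nM 6-alpha-fluorotestosterone present; reporter mRNA measured by RT-PCR, HpaI digestion and capillary electrophoresis; gain of signal versus DMSO.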

[10] = ATG_M_06_XSP2: Attagene TRANS-FACTORIAL Multi-Species (XSP2) HepG2 Assay for M06 Transcription Factor (Internal Marker) (AID 2283811);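 further: hits are increases in signal above the DMSO baseline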
In short: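 Cells of the human liver line HepG2 carried transfected reporter transcription units and were treated for 24 h. Induced reporter transcripts were detected by fluorescence after RT-PCR and capillary electrophoresis, with activity fitted in the gain direction against DMSO.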

[11] = system: turtle Estrogen Receptor (ERa), gene 101933533; test: ATG_trERa_XSP2: Attagene TRANS-FACTORIAL Multi-Species (XSP2) HepG2 Assay for turtle Estrogen Receptor (ERa) (AID 2283812);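 further: actives raise reporter signal above DMSO so AC50 reflects agonist activity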
In short: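 Readout is reporter mRNA quantified by RT-PCR with capillary electrophoresis after 24 h compound exposure, increase relative to DMSO. Uses transiently transfected human HepG2 liver cells carrying a chimeric turtle ERa-Gal4 receptor driving GAL4-UAS reporters.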

[12] = target: human Thyroid hormone Receptor beta (TRb), THRB (gene 7068) (UniProt P10828); test: ATG_hTRb_XSP1: Attagene TRANS-FACTORIAL Multi-Species (XSP1) HepG2 Assay for human Thyroid hormone Receptor beta (TRb) (AID 2283808)
human Thyroid hormone Receptor beta (TRb), THRB (gene 7068), sequence (P10828 whole entry, looked up, the tested form may be a part): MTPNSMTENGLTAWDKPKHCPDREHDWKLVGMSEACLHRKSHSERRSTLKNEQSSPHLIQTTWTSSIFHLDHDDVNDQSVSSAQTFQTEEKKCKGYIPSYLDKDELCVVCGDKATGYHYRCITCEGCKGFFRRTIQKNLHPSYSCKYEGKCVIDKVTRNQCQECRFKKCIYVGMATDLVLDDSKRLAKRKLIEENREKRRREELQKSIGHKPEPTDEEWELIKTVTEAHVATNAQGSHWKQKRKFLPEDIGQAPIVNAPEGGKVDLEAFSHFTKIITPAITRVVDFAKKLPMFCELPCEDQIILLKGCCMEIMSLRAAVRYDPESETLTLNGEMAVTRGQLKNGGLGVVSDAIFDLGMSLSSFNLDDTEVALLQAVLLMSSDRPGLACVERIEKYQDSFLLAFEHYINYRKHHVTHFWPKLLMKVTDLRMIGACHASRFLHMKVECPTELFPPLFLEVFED
In short: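 Readout is reporter mRNA induction measured by RT-PCR, fluorescent labelling and capillary electrophoresis, fitted upward relative to DMSO. Transiently transfected human HepG2 cells expressing NR-Gal4 chimeras were dosed for 24 h, medium containing 3 nM 6-alpha-fluorotestosterone.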

[13] = target: GAL4 Transcription Factor (Internal Marker), GAL4 (gene 855828) (UniProt P04386); test: ATG_GAL4_XSP1: Attagene TRANS-FACTORIAL Multi-Species (XSP1) HepG2 Assay for GAL4 Transcription Factor (Internal Marker) (AID 2283789)
In short: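 This background-control endpoint measures GAL4-driven reporter mRNA via RT-PCR and capillary electrophoresis of labelled fragments. Transiently transfected HepG2 cells were treated 24 h, with 3 nM 6-alpha-fluorotestosterone included, and gain-of-signal was fitted against DMSO.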

[14] = ATG_M_19_XSP1: Attagene TRANS-FACTORIAL Multi-Species (XSP1) HepG2 Assay for M19 Transcription Factor (Internal Marker) (AID 2283798)
In short: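 Readout is reporter mRNA induction quantified via RT-PCR, 6-FAM labeling, HpaI digestion and capillary electrophoresis, fitted in the positive direction versus DMSO baseline. Transfected HepG2 cells exposed 24 h, medium including 3 nM 6-alpha-fluorotestosterone.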

[15] = system: zebrafish Peroxisome Proliferator-activated Receptor gamma (PPARg), gene 557037; test: ATG_zfPPARg_XSP1: Attagene TRANS-FACTORIAL Multi-Species (XSP1) HepG2 Assay for zebrafish Peroxisome Proliferator-activated Receptor gamma (PPARg) (AID 2283801)
In short: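 Trans-activation readout of chimeric zebrafish PPARg–GAL4 in transiently transfected human HepG2 cells, 24 h chemical exposure (medium includes 3 nM 6-alpha-fluorotestosterone). Reporter transcripts measured by RT-PCR and capillary electrophoresis, fitted as gain over DMSO.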

[16] = ATG_M_32_XSP1: Attagene TRANS-FACTORIAL Multi-Species (XSP1) HepG2 Assay for M32 Transcription Factor (Internal Marker) (AID 2283799)
In short: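 Reporter transcripts from the M32 internal-control unit measured by RT-PCR, FAM labelling, HpaI digestion and capillary electrophoresis after 24 h compound exposure of transfected HepG2, 3 nM 6-alpha-fluorotestosterone included; DMSO baseline, positive-direction fit.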

[17] = target: Peroxisome proliferator-activated receptor gamma (Homo sapiens) (UniProt P37231); test: ATG_hPPARg_XSP1: Attagene TRANS-FACTORIAL Multi-Species (XSP1) HepG2 Assay for human Peroxisome Proliferator-activated Receptor gamma (PPARg) (AID 2283800)
Peroxisome proliferator-activated receptor gamma (Homo sapiens), sequence (P37231 whole entry, looked up, the tested form may be a part): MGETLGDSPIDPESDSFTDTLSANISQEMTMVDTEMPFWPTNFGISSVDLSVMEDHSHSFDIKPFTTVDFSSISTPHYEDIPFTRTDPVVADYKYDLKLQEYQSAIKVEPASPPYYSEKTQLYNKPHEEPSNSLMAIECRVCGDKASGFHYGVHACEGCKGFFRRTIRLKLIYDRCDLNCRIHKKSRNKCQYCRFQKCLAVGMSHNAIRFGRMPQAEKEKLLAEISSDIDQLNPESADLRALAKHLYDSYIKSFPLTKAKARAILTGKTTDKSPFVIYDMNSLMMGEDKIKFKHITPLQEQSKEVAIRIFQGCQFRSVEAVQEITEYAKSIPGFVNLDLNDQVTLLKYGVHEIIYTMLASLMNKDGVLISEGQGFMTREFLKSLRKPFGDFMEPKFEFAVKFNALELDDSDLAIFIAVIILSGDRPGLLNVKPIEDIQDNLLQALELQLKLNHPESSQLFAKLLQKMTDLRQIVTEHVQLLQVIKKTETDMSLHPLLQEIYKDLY
In short: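 Reporter mRNA induction, measured by RT-PCR with capillary electrophoresis 24 h after dosing, scored as gain over DMSO. Transfected HepG2 cells express exogenous NR-Gal4 chimeras driving GAL4-UAS reporters; medium includes 3 nM 6-alpha-fluorotestosterone.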

[18] = ATG_XTT_Cytotoxicity_XSP1: Cytotoxicity Assessment in the Attagene TRANS-FACTORIAL Multi-Species (XSP1) HepG2 Assay (AID 2283810)
In short: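 XTT viability readout taken at 24 hours post-dosing in HepG2 liver cells co-treated with 3 nM 6-alpha-fluorotestosterone. Signal loss relative to DMSO controls reflects cytotoxicity.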

[19] = target: Estrogen receptor beta (Homo sapiens) (UniProt Q92731); test: ATG_hERb_XSP1: Attagene TRANS-FACTORIAL Multi-Species (XSP1) HepG2 Assay for human Estrogen Receptor (ESR2) (AID 2283788)
In short: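 Multiplexed trans-activation in transfected HepG2: ERβ-Gal4 reporter transcripts after 24 h treatment, detected by RT-PCR plus capillary electrophoresis.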

CC(C)(c1ccc(O)cc1)c1ccc(O)cc1
AC50 (AR (gene 367)): 43.6 µM (active)
outcome [1]: inactive
outcome [2]: inactive
outcome [3]: inactive
outcome [4]: inactive
outcome [5]: inactive
outcome [6]: inactive
outcome [7]: inactive
outcome [8]: inactive
outcome [9]: inactive
outcome [10]: inactive
AC50 [11]: 189 nM (active)

N[C@@H](Cc1cc(I)c(Oc2ccc(O)c(I)c2)c(I)c1)C(=O)O
outcome [10]: inactive
AC50 [11]: 359 nM (active) and 3.85 µM (active)

CCCN(CCC)C(=O)SCC
outcome (AR (gene 367)): inactive

Cc1nn(C)c(Oc2ccccc2)c1C=NOCc1ccc(C(=O)OC(C)(C)C)cc1
AC50 (AR (gene 367)): 12.7 µM (active)

C#C[C@]1(O)CC[C@H]2[C@@H]3CCC4=CC(=O)CC[C@@H]4[C@H]3CC[C@@]21CC
outcome [5]: inactive
outcome [7]: inactive
outcome [8]: inactive
outcome [12]: inactive
outcome [9]: inactive
outcome [10]: inactive
AC50 [11]: 522 nM (active)
outcome [11]: inactive

CCCOC(=O)c1ccc(C(=O)OCCC)nc1
outcome (AR (gene 367)): inactive

CC1(C)C(C=C(Cl)Cl)C1C(=O)OCc1cccc(Oc2ccccc2)c1 (stereo unspecified)
AC50 (AR (gene 367)): 33 µM (active)
outcome [13]: inactive
outcome [14]: inactive
outcome [15]: inactive
AC50 [4]: 1.73 µM (active)
outcome [5]: inactive
outcome [7]: inactive
outcome [8]: inactive
AC50 [11]: 42300 nM (active)

O=C(O)C1(C(=O)Nc2ccc(Cl)cc2Cl)CC1
AC50 (AR (gene 367)): 65.1 µM (active)

CCOC(=O)C(C)Oc1ccc(Oc2nc3ccc(Cl)cc3o2)cc1 (stereo unspecified)
AC50 (AR (gene 367)): 42.6 µM (active)

C[C@]12CC[C@@H]3c4ccc(O)cc4C[C@@H](CCCCCCCCCS(=O)CCCC(F)(F)C(F)(F)F)[C@H]3[C@@H]1CC[C@@H]2O (stereo partly specified)
AC50 (AR (gene 367)): 11.9 µM (active)

N#CSCSc1nc2ccccc2s1
AC50 (AR (gene 367)): 15.1 µM (active)

O=C(c1ccccc1)C1CCCCC1
outcome (AR (gene 367)): inactive

COC(=O)CSc1cc(N=c2sc(=O)n3n2CCCC3)c(F)cc1Cl
outcome (AR (gene 367)): inactive

CCSC(=O)N(CC(C)C)CC(C)C
outcome (AR (gene 367)): inactive

CCCCC(CC)CN1C(=O)C2C3C=CC(C3)C2C1=O (stereo unspecified)
outcome [13]: inactive
outcome [14]: inactive
outcome [16]: inactive
AC50 [17]: 15.5 µM (active)
outcome [15]: inactive
AC50 [3]: 27.7 µM (active)
AC50 [4]: 0.845 µM (active)
outcome [9]: inactive
outcome [18]: inactive
outcome [11]: inactive

CCCCOCCOCCOCc1cc2c(cc1CCC)OCO2
AC50 (AR (gene 367)): 76.3 µM (active)

CC(=O)S[C@@H]1CC2=CC(=O)CC[C@]2(C)[C@H]2CC[C@@]3(C)[C@@H](CC[C@@]34CCC(=O)O4)[C@H]12
outcome [19]: inactive
outcome [1]: inactive
outcome [2]: inactive
outcome [17]: inactive
outcome [15]: inactive
outcome [3]: inactive
AC50 [4]: 0.411 µM (active)
outcome [5]: inactive
outcome [6]: inactive
outcome [8]: inactive
outcome [12]: inactive
outcome [9]: inactive
outcome [10]: inactive
outcome [11]: inactive
